# Laboratory results from ChEMBL document CHEMBL3988442, “University of Dundee, Small-Polar-MMV Screening Library” (2021).
# Hit rate of the full screen: of about 69,000 compounds, about 950 (1.4%) showed an effect of 50% or more. The entries come from a sample that favours strong results as a whole.
# System: Mycobacterium tuberculosis
# Experiment: Cornell M. t heat shock assay; also: in the data most compounds retested in dose-response had high values
# Assay type: functional, organism-based
# Parameters: dose or concentration left out as unconfirmed
row,Structure (SMILES),Percent Effect [%]
1,Cc1nc(CN2C(=O)COC3(CCN(C)CC3)C2C)cs1.O=C(O)C(F)(F)F (centres undefined),-6.14
2,Cc1cc(C(=O)N2CCC3(CC2)CN(CCN(C)C)C(=O)O3)nc(C)n1,14.38
3,c1ccc2c(c1)CN(c1ncnc3sc4c(c13)CCNC4)CCO2,1.883
4,COC(=O)C(NC(=O)c1ccc(NC2CC2)nc1)c1ccccc1 (centres undefined),51.61
5,CS(=O)(=O)N1C[C@@H]2CC[C@H](C1)N(C(=O)CCc1n[nH]c3c1CCCC3)C2,3.499
6,CCCn1cc(NC(=O)c2cccc(CN3CC[C@H](O)C3)c2)nn1,18.76
7,Br.COc1ccc(C(=O)CN(C2=NCCCCC2)c2ccccc2)cc1,22.41
8,Cc1ccccc1C1CCN(CCNC(=O)CS(C)(=O)=O)C1 (centres undefined),-16.65
9,CCc1ccc(CN(CCN(C)C)Cc2ccc(C)s2)nc1,88.98
10,c1ccc(-c2cnc(CN3CCCC3Cn3cccn3)o2)cc1 (centres undefined),7.104
11,COc1ccc(CNC(=O)CN2CCc3ccccc32)cc1,-48.79
12,c1csc(C2(NCc3csc(C4CC4)n3)CCCC2)n1,66.7
13,COc1ccc(C(C)N(C)Cc2c(C3CC3)[nH]c3ncccc23)cc1.Cl (centres undefined),-15.93
14,Cc1nc(N2CCCC2)nc2c1CCN(Cc1nccn1C)CC2.O=C(O)C(F)(F)F,-10.58
15,COc1ncc(NCc2ccsc2)cc1C(N)=O,-17.59
16,COc1nccnc1-c1cc(NC2CCNCC2)nc2[nH]ccc12,-16.125
17,Cl.c1cncc(CNc2cncc(C3CCCN3)n2)c1 (centres undefined),-18.35
18,CC(C)N(C)Cc1cc(=O)n2c(n1)CN(S(=O)(=O)C1CC1)CCC2.O=C(O)C(F)(F)F,3.887
19,COc1cc(-c2cc(NC3CCCC3)nc3[nH]ccc23)nc(N)n1,101.075
20,O=C(O)C(F)(F)F.O=C(O)C(F)(F)F.O=C(O)C(F)(F)F.c1ccc(CN2CC[C@@H]3O[C@@H](COCCN4CCCC4)CC[C@@H]32)nc1,-2.857
21,O=C(O)C(F)(F)F.O=C(c1ccno1)N1CC[C@@H]2O[C@@H](COCCN3CCCC3)CC[C@@H]21,-5.47
22,O=C(O)C(F)(F)F.O=C(c1ccsc1)N1CCO[C@@H]2CN(Cc3nccs3)C[C@@H]2C1,10.37
23,COCCN(C/C=C/c1ccccc1)Cc1[nH]cnc1C,-1.061
24,Cl.O=C1CC2(CCNCC2)C(=O)N1Cc1ccc(F)cc1,-13.65

row,Structure (SMILES),Percent Effect [%]
1,c1ccc2nc(N3CCOC(Cn4cncn4)C3)cnc2c1 (centres undefined),-13.9
2,CCN1Cc2nccn2CC(COCc2csc(C)n2)C1.O=C(O)C(F)(F)F.O=C(O)C(F)(F)F (centres undefined),34.39
3,O=C(NCCNc1ncccn1)Nc1cc(C(F)(F)F)c[nH]c1=O,-2.019
4,Cc1ncc2c(n1)CCCC2NC(=O)c1cnn(Cc2ccccc2)c1 (centres undefined),-15.56
5,CCN(C(=O)c1nc2c(s1)CCCN2Cc1ccccc1)C(C)C,52.41
6,CC(C)c1ncc2c(n1)CN(Cc1nc(Cc3ccccc3)no1)CC2,21.5
7,CCCC(O)CN1CCC(=O)N(CC)Cc2cc3c(cc21)OCO3 (centres undefined),53.46
8,Cn1cnc2c1CCN(Cc1csc(-c3ccsc3)n1)C2,121.8
9,Fc1ccc(CN2CCC3(CC2)CC(c2cccnc2)CO3)cc1.O=C(O)C(F)(F)F.O=C(O)C(F)(F)F (centres undefined),-26.17
10,CC(=O)Nc1nc(C(=O)N2CCCC(c3cc(C)[nH]n3)C2)cs1 (centres undefined),-17.82
11,Cc1cc(-n2cnnn2)n2ncnc2n1,-4.919
12,CC(=O)N1CCCC1c1nnn2cc(-c3ccncc3)ccc12.O=C(O)C(F)(F)F (centres undefined),8.291
13,COCCNC(=O)Cn1c(C)cc2nc(SC)n(CC(C)C)c(=O)c21,-7.488
14,CC(=O)N1C[C@@H]2CC[C@H](C1)N(C(=O)CCc1n[nH]c3c1CCCC3)C2,-1.596
15,c1ccc(-c2nnc(CN3C[C@@H]4CC[C@H](C3)N(CC3CCC3)C4)o2)cc1,64.4
16,CN(Cc1ccco1)Cc1cncc2c1CCN(Cc1ccoc1)C2.Cl.Cl.Cl,-8.81
17,O=C(NCC1CC1)Nc1cnc2cc(Cl)ccc2c1O,-11.98
18,O=C(O)C(F)(F)F.O=C([C@H]1C[C@H]2OCC[C@H]2N(C(=O)c2ccncc2)C1)N1CCCC1,-34.63
19,COCCN1CCOCC2(C1)CN(C(=O)c1conc1C)CCO2.O=C(O)C(F)(F)F (centres undefined),15.5
20,Cc1cccc(N2CCC3(CCCN(C(=O)c4cccnc4)C3)C2)n1.O=C(O)C(F)(F)F.O=C(O)C(F)(F)F (centres undefined),-32.42
21,CC(C)NC(=O)N(Cc1cc(O)nc2ccccc12)C(C)C,-8.593
22,Cc1ccccc1C1CCCN1Cc1nc2c(cnn2C)c(=O)[nH]1 (centres undefined),-11.52
23,CN1[C@H]2CC[C@@H]1CN(c1nc(-c3ccncc3)nc3c1cnn3C)CC2,-0.0303
24,Cc1nc(C2CCCN2Cc2cc(Cl)c3c(c2)OCCCO3)no1 (centres undefined),45.55

row,Structure (SMILES),Percent Effect [%]
1,CC(c1ccccc1Cl)N(C)Cc1nc2c(cnn2C)c(=O)[nH]1 (centres undefined),-6.582
2,COCCN1C2(CCN(CC3CC3)C2)c2ccccc2S1(=O)=O.O=C(O)C(F)(F)F (centres undefined),3.018
3,CC(=O)N1CCCC(c2cccc(-n3ccnc3)n2)C1 (centres undefined),-20.38
4,CN1C(=O)CC(c2ccccc2)C12CCN(CC1CC1)CC2.O=C(O)C(F)(F)F (centres undefined),1.497
5,Cc1nnc([C@]23COC[C@H]2CN(S(=O)(=O)c2cccnc2)C3)o1.O=C(O)C(F)(F)F,48.22
6,CC(Cn1cccn1)NCc1nc(-c2ccccn2)no1 (centres undefined),-7.12
7,COc1c(C2CCCN2CC(=O)Nc2nc(C)cs2)c(C)nn1C (centres undefined),75.33
8,CC(C)n1ccnc1CN1CCOC(CCc2ccccc2)C1 (centres undefined),-0.01061
9,CCCn1[nH]cc/c1=N\C(=O)CN1CCc2c(nc(C3CC3)n2C)C1,7.757
10,COc1ccc(CN2CCC3(CC2)CCN(CCN(C)C)C3=O)cc1.O=C(O)C(F)(F)F.O=C(O)C(F)(F)F,-10.28
11,CC(C)N(C)C[C@H]1C[C@@H]2CN(Cc3ccco3)C[C@@H]2O1.O=C(O)C(F)(F)F.O=C(O)C(F)(F)F,-4.4
12,Cc1ccsc1C(=O)N1CC2CC1(C(=O)NCC1CC1)C2,-11.04
13,CSCCC1c2nc[nH]c2CCN1Cc1ccccc1C#N (centres undefined),12.31
14,COc1ccccc1N1CCN(C(=O)Cn2nccc2C)CC1(C)C,90.85
15,Cc1ccc(N2N=C(C(=O)O)S(=O)(=O)c3cccnc32)cc1,-6.267
16,Cc1ccc2c(c1)OCCCC2NC1CCN(C)CC1 (centres undefined),11.02
17,O=C(O)C(F)(F)F.O=C(c1ccc(F)cc1)N1C[C@@H]2COC[C@]2(COc2cccnc2)C1,37.91
18,CN(C)[C@@H]1CCN(C(=O)Cc2ccc(F)cc2)[C@H]1Cc1cnn(C)c1.O=C(O)C(F)(F)F,10.95
19,Cc1ccc(CNC(c2ccccc2)c2nccn2C)cc1.Cl (centres undefined),106.1
20,CCc1cnc(N2CCC3(CCN(Cc4cccc(C)c4)C3=O)C2)nc1 (centres undefined),-25.62
21,COc1ccccc1CNC(=O)C1=NN(c2ccc(C)cc2)C(=O)CN1,73.51
22,CC(C)Cc1cc(NC(=O)c2ccccn2)n(C)n1,64.59
23,COCCN(C)C1COC2(CCN(Cc3ccccn3)CC2)C1.O=C(O)C(F)(F)F.O=C(O)C(F)(F)F (centres undefined),-27.77
24,CO[C@H]1CCN(S(=O)(=O)c2cccnc2)[C@@H]2CN(CC3CC3)C[C@H]12.O=C(O)C(F)(F)F.O=C(O)C(F)(F)F,2.331

row,Structure (SMILES),Percent Effect [%]
1,COCCN1C[C@H]2CC[C@@H]1CN(Cc1ccc3ccccc3n1)C2,46.17
2,CC(C)CCn1c(=O)nc2n1C(=O)N(c1ccc(F)cc1)C2,4.203
3,Cc1ccc(-n2cccn2)cc1S(=O)(=O)N1C[C@@H]2CC[C@H](C1)N(C)C2,23.12
4,COCc1ccc(CN2CCC(O)(Cn3ccc4ncccc43)CC2)o1.Cl,-9.994
5,CCc1c(C)sc(NC(=O)CN2CCN(CC)CC2)c1C(=O)OC,103.2
6,Cc1nnc2n1CCN(Cc1csc(-c3ccsc3)n1)C2,-0.9289
7,CNCC(=O)N1CCCC(c2nccnc2Oc2cccc(F)c2)C1.Cl (centres undefined),-3.012
8,Cc1cc(C)nc(N2CCCC(c3cccc(-n4ccnc4)n3)C2)n1 (centres undefined),68.58
9,COC1CCN(C(=O)CC2CCCC2)CC(=O)N(C)c2ccccc21 (centres undefined),27.7
10,CCOC(=O)CSc1nnc([C@@H](N)C(C)C)o1.Cl,-3.757
11,c1nnc(Nc2cncc(C3CCCN3CC3CC3)n2)s1 (centres undefined),103.4
12,CC(C)c1nnc2n1CCN(Cc1csc(-c3cnn(C)c3)n1)C2,2.86
13,Cc1cc(CCC(=O)N(C)C)nc(C2CCCCN2)n1.Cl.Cl (centres undefined),-7.222
14,Cc1oc(-c2nc(C#N)c(NC3CC3)o2)cc1S(=O)(=O)N1CCCC1,-1.847
15,Cc1cnn(CC2CN(CCS(=O)(=O)C(F)(F)F)CCO2)c1 (centres undefined),85.56
16,COc1ccccc1Cc1cncc(N2CC(C(=O)O)C2)n1.Cl,2.257
17,CC(=O)N1CCN(C(=O)c2ccc(-c3cccc(C)c3)[nH]c2=O)CC1,14.72
18,CN1CCOC(CNCc2csc(C3CCCCC3)n2)C1 (centres undefined),-18.06
19,Cc1cnn(CC2CN(c3ncnc4ccsc34)CCO2)c1 (centres undefined),28.88
20,Cc1cc(C2CCCN(CC(=O)N3CCc4ccccc43)C2)n[nH]1 (centres undefined),-11.71
21,COCCCNC(=O)Cn1c(-c2cccc(Cl)c2)nc(C)cc1=O,10.79
22,O=C(O)C(F)(F)F.O=C1CC[C@H]2[C@H](CCN2c2ncccn2)N1c1ccccc1,21.09
